Experimental data reported in ChEMBL document CHEMBL1961873, “Compounds: GSK PKIS; Assays: Nanosyn kinase panel” (2012).

Experiments:
[1] = target: Protein kinase C gamma type (Homo sapiens) (UniProt P05129); details: at 1 µM;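 also: each value is an averaged percent inhibition of the enzyme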
[2] = target: T1, Protein kinase C iota type (Homo sapiens) (UniProt P41743); details: at 0.1 µM
T1 sequence (whole entry): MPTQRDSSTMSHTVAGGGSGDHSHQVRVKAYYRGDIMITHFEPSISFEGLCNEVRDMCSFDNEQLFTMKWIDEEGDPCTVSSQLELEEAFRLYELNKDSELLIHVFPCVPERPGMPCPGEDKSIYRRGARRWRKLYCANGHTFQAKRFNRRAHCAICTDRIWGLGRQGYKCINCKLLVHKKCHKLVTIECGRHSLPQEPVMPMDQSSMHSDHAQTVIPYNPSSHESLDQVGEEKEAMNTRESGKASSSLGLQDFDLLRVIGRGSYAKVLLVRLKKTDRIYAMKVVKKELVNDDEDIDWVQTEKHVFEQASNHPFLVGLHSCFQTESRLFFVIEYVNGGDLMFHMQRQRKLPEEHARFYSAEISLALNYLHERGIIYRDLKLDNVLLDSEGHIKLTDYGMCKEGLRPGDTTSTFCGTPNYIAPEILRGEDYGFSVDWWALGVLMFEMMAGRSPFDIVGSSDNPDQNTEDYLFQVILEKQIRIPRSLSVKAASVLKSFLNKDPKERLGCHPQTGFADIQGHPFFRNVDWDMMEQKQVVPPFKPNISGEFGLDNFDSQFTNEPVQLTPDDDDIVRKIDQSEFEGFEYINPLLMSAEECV

[3] = target: T1, Protein kinase C iota type (Homo sapiens); details: at 1 µM
[4] = target: Protein kinase C theta type (Homo sapiens) (UniProt Q04759); details: at 0.1 µM
[5] = target: Protein kinase C theta type (Homo sapiens) (UniProt Q04759); details: at 1 µM
[6] = target: Protein kinase C beta type (Homo sapiens) (UniProt P05771); details: at 0.1 µM
[7] = target: Protein kinase C beta type (Homo sapiens) (UniProt P05771); details: at 1 µM
[8] = target: T2, Serine/threonine-protein kinase D1 (Homo sapiens) (UniProt Q15139); details: at 0.1 µM
T2 sequence (whole entry): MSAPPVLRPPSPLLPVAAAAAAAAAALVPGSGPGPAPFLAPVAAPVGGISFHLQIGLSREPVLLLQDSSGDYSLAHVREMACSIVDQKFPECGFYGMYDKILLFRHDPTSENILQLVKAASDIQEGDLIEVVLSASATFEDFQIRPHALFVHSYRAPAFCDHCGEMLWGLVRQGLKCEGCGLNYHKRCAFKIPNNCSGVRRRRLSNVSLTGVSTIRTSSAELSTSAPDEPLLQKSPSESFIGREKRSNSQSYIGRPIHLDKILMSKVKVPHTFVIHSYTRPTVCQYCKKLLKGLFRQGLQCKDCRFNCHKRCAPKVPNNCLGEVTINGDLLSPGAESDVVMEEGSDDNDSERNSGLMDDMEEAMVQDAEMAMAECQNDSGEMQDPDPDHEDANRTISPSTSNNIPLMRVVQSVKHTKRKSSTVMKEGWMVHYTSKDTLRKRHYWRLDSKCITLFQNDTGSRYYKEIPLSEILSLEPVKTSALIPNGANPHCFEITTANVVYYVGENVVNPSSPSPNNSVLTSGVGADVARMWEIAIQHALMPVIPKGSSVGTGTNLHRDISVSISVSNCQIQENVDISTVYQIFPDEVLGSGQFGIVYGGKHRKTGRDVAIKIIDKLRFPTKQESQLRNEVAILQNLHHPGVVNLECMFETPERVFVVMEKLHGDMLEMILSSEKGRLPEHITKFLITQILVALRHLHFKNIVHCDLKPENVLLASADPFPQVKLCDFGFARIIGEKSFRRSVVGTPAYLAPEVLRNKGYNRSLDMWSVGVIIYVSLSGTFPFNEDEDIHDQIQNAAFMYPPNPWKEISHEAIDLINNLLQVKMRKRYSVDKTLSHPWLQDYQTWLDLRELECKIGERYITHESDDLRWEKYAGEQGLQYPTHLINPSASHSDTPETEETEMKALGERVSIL

[9] = target: T2, Serine/threonine-protein kinase D1 (Homo sapiens); details: at 1 µM
[10] = target: T3, Serine/threonine-protein kinase D2 (Homo sapiens) (UniProt Q9BZL6); details: at 0.1 µM
T3 sequence (whole entry): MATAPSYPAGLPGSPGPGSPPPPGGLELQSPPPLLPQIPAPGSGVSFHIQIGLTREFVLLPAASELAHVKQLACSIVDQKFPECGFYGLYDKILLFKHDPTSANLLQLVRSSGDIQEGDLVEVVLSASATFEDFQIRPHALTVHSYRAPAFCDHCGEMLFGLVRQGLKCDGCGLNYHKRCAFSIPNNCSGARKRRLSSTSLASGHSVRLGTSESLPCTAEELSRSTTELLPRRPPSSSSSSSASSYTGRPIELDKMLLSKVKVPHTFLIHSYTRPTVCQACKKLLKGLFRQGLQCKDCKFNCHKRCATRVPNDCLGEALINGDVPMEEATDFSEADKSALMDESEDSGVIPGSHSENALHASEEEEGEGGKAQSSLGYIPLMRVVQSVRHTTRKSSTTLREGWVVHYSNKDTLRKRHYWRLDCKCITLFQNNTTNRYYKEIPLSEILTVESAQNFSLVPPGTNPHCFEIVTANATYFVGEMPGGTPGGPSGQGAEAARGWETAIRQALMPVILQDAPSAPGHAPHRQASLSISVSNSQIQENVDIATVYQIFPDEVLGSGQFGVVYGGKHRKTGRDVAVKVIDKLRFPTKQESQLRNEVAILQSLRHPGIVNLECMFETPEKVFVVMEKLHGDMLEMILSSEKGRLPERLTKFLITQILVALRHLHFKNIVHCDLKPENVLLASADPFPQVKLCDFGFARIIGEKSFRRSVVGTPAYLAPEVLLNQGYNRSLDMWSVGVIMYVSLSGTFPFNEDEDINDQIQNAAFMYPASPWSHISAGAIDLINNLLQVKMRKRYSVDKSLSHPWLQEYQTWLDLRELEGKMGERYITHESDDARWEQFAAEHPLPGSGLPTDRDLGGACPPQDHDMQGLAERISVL

[11] = target: T3, Serine/threonine-protein kinase D2 (Homo sapiens); details: at 1 µM
[12] = target: T4, Serine/threonine-protein kinase D3 (Homo sapiens) (UniProt O94806); details: at 0.1 µM
T4 sequence (whole entry): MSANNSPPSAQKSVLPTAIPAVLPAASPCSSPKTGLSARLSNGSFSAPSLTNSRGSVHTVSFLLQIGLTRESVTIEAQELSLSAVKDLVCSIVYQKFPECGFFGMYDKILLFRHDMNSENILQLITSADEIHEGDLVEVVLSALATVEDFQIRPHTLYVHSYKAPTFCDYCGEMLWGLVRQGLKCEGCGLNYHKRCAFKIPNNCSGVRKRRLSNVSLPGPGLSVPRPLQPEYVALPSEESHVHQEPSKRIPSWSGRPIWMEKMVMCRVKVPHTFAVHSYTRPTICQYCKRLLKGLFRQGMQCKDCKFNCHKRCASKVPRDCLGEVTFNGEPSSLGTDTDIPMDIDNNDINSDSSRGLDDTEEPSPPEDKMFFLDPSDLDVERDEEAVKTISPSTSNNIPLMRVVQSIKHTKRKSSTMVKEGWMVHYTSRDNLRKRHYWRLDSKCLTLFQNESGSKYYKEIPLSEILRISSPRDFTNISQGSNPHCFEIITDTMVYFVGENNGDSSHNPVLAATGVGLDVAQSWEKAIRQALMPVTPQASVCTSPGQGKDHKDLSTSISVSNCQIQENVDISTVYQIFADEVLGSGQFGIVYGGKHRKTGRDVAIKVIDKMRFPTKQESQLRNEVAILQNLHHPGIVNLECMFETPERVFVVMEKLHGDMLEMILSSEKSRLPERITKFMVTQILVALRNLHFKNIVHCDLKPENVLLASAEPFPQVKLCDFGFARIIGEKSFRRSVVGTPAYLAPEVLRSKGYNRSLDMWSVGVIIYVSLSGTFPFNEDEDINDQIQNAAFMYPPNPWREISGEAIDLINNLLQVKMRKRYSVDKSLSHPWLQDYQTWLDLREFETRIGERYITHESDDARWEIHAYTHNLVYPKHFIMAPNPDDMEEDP

[13] = target: T4, Serine/threonine-protein kinase D3 (Homo sapiens); details: at 1 µM
[14] = target: T5, cGMP-dependent protein kinase 1 (Homo sapiens) (UniProt Q13976); details: at 0.1 µM
T5 sequence (whole entry): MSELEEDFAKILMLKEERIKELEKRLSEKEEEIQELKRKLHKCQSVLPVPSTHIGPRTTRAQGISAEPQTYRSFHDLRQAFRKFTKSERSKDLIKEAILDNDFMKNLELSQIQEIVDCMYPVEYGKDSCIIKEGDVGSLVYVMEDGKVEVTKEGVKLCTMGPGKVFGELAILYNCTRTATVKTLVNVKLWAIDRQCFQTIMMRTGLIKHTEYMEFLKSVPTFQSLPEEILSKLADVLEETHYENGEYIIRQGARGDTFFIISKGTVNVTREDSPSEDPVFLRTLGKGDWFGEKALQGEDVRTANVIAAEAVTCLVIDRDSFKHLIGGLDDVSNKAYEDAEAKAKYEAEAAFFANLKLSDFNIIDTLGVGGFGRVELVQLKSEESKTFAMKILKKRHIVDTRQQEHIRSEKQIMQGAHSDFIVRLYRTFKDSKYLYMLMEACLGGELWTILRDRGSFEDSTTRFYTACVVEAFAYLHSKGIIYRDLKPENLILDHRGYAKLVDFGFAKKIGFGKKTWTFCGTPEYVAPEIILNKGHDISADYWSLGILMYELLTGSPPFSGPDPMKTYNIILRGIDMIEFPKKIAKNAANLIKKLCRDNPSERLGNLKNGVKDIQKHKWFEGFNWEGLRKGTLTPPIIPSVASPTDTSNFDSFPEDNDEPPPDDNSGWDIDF

[15] = target: T5, cGMP-dependent protein kinase 1 (Homo sapiens); details: at 1 µM
[16] = target: T6, cGMP-dependent protein kinase 2 (Homo sapiens) (UniProt Q13237); details: at 0.1 µM
T6 sequence (whole entry): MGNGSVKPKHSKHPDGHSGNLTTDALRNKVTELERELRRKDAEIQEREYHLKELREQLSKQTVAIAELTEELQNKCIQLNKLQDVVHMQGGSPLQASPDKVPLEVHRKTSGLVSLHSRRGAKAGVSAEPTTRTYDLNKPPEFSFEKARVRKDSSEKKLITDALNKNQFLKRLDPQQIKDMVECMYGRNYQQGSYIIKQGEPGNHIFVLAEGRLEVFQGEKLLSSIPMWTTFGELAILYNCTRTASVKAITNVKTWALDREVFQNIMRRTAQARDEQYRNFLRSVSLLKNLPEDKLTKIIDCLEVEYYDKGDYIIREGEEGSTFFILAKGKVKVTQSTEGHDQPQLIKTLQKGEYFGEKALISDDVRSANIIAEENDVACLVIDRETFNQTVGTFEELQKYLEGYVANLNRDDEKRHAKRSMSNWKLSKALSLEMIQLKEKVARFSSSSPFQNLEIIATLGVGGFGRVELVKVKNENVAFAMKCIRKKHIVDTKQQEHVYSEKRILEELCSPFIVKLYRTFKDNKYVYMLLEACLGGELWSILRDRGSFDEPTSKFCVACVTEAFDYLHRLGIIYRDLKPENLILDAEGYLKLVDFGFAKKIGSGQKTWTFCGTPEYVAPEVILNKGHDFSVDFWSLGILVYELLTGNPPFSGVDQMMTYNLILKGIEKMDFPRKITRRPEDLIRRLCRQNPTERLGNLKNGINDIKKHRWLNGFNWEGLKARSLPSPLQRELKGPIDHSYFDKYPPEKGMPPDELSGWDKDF

[17] = target: T6, cGMP-dependent protein kinase 2 (Homo sapiens); details: at 1 µM
[18] = target: T7, cAMP-dependent protein kinase catalytic subunit PRKX (Homo sapiens) (UniProt P51817); details: at 0.1 µM
T7 sequence (whole entry): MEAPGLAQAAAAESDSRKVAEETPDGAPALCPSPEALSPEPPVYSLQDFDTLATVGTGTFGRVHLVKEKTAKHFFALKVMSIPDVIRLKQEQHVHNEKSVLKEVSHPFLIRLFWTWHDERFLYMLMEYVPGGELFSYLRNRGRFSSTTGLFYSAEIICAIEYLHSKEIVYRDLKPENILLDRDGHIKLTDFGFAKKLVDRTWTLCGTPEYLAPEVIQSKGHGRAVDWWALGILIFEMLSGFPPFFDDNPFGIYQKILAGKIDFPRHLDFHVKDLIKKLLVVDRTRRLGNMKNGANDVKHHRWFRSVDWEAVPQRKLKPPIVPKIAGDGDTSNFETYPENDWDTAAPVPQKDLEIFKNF

[19] = target: T7, cAMP-dependent protein kinase catalytic subunit PRKX (Homo sapiens); details: at 1 µM
[20] = target: Rho-associated protein kinase 1 (Homo sapiens) (UniProt Q13464); details: at 0.1 µM;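 also: values are mean percent inhibition of ROCK1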
Sequence of Rho-associated protein kinase 1 (Homo sapiens) (Q13464 2-1354 limits assumed): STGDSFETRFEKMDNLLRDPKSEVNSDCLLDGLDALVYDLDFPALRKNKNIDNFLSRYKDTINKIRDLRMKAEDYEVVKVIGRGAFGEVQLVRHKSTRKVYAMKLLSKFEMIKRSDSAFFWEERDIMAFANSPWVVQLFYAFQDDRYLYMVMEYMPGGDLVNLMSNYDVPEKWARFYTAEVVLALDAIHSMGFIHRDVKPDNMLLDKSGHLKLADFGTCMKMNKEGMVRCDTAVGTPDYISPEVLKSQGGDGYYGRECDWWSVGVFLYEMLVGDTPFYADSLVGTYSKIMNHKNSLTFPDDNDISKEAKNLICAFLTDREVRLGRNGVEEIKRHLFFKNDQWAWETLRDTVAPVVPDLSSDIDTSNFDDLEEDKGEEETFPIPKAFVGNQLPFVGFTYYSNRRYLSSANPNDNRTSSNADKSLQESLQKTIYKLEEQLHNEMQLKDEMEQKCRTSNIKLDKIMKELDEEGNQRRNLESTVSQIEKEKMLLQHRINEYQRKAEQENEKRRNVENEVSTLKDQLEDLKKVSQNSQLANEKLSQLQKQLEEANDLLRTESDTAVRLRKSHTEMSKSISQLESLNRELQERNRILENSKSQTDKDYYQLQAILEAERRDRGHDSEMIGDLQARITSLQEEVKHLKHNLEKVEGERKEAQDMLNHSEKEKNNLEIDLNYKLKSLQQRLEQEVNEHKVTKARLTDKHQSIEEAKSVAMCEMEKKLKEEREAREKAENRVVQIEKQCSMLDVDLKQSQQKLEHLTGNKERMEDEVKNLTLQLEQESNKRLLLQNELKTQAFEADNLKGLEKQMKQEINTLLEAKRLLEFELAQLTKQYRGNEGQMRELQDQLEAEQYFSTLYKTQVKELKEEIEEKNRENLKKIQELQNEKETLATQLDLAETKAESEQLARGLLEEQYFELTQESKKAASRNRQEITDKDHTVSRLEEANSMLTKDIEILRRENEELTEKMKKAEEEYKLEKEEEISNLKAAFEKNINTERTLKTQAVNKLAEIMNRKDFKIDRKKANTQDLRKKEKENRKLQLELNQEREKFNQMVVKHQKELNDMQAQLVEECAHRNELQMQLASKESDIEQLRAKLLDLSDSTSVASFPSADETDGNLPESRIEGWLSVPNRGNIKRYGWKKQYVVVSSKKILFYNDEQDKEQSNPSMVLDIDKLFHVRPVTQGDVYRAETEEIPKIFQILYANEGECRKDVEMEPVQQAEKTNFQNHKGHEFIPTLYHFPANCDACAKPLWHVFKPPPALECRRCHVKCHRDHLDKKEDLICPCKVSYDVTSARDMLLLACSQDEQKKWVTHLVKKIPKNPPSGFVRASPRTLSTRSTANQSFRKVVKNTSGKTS

Sequence of Protein kinase C beta type (Homo sapiens) (P05771 2-671 limits assumed): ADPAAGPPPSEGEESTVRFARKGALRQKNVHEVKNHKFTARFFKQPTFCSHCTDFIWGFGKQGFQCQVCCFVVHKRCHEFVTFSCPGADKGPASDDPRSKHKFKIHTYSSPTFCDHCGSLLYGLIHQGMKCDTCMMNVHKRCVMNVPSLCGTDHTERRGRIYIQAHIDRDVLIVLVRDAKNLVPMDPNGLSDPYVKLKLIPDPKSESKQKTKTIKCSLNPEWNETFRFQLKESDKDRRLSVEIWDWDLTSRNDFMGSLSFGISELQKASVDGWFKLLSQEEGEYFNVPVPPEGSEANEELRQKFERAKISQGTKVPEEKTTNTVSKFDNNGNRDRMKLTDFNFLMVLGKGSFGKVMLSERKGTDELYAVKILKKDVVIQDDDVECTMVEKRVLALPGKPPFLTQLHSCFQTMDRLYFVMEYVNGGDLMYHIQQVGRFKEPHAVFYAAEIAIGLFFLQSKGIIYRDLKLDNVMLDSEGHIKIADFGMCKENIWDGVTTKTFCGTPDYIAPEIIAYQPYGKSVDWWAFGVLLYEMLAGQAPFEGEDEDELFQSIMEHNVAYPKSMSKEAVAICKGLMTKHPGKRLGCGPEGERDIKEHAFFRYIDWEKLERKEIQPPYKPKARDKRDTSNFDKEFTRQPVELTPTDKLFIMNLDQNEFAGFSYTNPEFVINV
Sequence of Protein kinase C theta type (Homo sapiens) (Q04759 whole entry, looked up): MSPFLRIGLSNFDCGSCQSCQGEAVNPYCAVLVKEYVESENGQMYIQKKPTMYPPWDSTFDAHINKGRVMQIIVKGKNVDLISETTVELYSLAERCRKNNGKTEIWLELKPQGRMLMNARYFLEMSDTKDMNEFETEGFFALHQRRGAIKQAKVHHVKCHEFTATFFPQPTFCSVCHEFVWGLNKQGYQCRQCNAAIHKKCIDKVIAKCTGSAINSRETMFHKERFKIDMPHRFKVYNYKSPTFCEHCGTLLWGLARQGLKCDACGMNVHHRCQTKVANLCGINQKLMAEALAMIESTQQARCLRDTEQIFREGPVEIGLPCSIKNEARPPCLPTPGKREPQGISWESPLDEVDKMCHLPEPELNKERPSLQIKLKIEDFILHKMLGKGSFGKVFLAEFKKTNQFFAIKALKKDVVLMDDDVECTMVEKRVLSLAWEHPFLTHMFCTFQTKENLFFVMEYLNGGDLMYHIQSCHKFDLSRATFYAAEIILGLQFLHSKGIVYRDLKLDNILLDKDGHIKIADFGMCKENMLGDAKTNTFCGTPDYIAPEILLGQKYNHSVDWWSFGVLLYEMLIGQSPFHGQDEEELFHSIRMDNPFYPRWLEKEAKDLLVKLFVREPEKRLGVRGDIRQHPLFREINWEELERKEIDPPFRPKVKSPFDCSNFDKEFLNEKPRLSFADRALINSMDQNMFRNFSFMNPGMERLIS

Structure (SMILES) | inhibition [1] [%] | inhibition [2] [%] | inhibition [3] [%] | inhibition [4] [%] | inhibition [5] [%] | inhibition [6] [%] | inhibition [7] [%] | inhibition [8] [%] | inhibition [9] [%] | inhibition [10] [%] | inhibition [11] [%] | inhibition [12] [%] | inhibition [13] [%] | inhibition [14] [%] | inhibition [15] [%] | inhibition [16] [%] | inhibition [17] [%] | inhibition [18] [%] | inhibition [19] [%] | inhibition [20] [%]
CC(C)c1ccc2c(c1)NC(=O)/C2=N/Nc1ccc(S(N)(=O)=O)cc1 | -0.76 | -1.39 | -2.44 | -0.41 | -0.44 | -0.24 | 0.73 | 0.07 | 0.8 | -0.15 | -0.41 | -0.27 | -0.32 | -1.53 | 1.06 | -0.39 | -0.18 | 0.2 | -0.32 | -1.01
CS(=O)(=O)CCNCc1nc(-c2ccc3ncnc(Nc4ccc(OCc5cccc(C(F)(F)F)c5)cc4)c3c2)cs1 | 1.21 | -0.91 | -0.71 | 0.61 | 0.48 | 0.86 | 1.98 | 1.69 | 0.7 | 1.93 | 0.2 | 0.92 | 2.19 | 0.49 | 2.23 | 0.51 | 1.54 | 0.7 | -0.71 | -0.53
COc1cccc(-n2ncc3c(N/N=C/c4ccc(S(C)(=O)=O)cc4)ncnc32)c1 | 3.18 | 2.06 | 0.98 | -0.11 | 1.19 | 2.19 | 13.3 | -2.12 | -1.45 | -2.64 | -2.8 | -6.98 | -2.38 | 1.11 | 1.69 | 1.59 | 1.79 | 1.68 | 1.61 | 0.21
Cc1ccc(C(=O)NC2CC2)cc1-c1ccc2[nH]ncc2c1 | 0.02 | -1.83 | -1.13 | -1.64 | 0.05 | -0.94 | -0.69 | -4.08 | -2.68 | -2.91 | 0.22 | -3.35 | -2.14 | -1.78 | 1.62 | -1.53 | -0.47 | -1.3 | -0.54 | -0.64
